Measured values taken from PubChem BioAssay AID588342 (National Center for Advancing Translational Sciences (NCATS), 2011).
In all, about 360,000 compounds went through this assay and about 25,000 (6.9%) were called active. Entries that show only a call come without a potency. Inconclusive results (about 9%) are left out. This is one part of a sample in which actives are shown more often than they occur. Calls come from the whole dose curve; as a rule, active = well fitted inhibition curve with a large enough effect; inconclusive = small, poorly fitted or top-dose-only effect; inactive = flat fitted curve, though single readings scatter.

molecular target: Luciferin 4-monooxygenase (Photinus pyralis) (UniProt P08659); test: qHTS profiling assay for firefly luciferase inhibitor/activator using purifed enzyme and Km concentrations of substrates (counterscreen for miR-21 project); conditions: purified FLuc, luminescence inhibition; series mostly up to 57.5 µM; note: nearly all actives have a fitted effect of over 55% in size
Sequence (P08659 whole entry, looked up): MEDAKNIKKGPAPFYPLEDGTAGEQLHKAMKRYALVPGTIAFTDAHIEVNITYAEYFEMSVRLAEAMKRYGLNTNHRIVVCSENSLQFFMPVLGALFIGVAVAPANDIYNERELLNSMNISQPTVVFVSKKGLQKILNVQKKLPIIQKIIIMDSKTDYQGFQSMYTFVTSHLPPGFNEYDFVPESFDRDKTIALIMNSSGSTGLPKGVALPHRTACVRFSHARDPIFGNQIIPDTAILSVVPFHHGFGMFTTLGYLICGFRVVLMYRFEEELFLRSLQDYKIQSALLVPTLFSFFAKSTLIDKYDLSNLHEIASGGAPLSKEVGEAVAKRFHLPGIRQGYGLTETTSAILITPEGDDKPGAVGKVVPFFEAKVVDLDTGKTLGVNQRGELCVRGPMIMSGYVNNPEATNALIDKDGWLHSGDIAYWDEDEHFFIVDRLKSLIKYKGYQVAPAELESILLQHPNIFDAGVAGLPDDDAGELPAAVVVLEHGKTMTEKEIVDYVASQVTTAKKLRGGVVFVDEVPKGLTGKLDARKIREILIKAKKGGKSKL
Method in brief: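 Purified P. pyralis luciferase, 10 nM final, with Km-level 10 uM D-luciferin and 10 uM ATP in 50 mM Tris acetate pH 7.5, 10 mM Mg acetate, 0.01% Tween-20, 0.05% BSA; 6-point qHTS titration about 60 µM downward; luminescence read.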
Potency is the fitted concentration of half-maximal effect.

SMILES	Potency
C=CCN1C(=O)C(Cc2cccc(Cl)c2)S/C1=N/N=C/c1ccco1 (stereo unspecified)	inactive
Cc1cc(C)nc(SCC(=O)c2ccc(Cl)cc2)n1	inactive
COc1cc(SC)ccc1C(=O)N(Cc1ccccc1)c1ccccc1	inactive
Cc1ccc(-n2nc(CO)c(C(=O)NCCc3ccccc3)n2)cc1	inactive
O=C(NNC(=S)Nc1ccc(Br)cc1Cl)c1ccco1	16.9 µM (active)
O=C(COC(=O)Cc1c[nH]c2ccccc12)NCCc1ccccc1	inactive
O=C(Nc1cccnc1)c1cccc(S(=O)(=O)N2CCCC2)c1	inactive
CCn1c(=O)n(CC)c2cc(N3CCCC3)c(NC(=O)c3ccccc3Br)cc21	inactive
COc1cc(OC)c(OC)cc1/C=C/c1nc2ccccc2c(=O)n1-c1ccc(Br)c(C)c1	inactive
CC(C)Nc1ccc(-n2nc3ccccc3[n+]2[O-])cc1	1.9 µM (active)
Cc1oc2ccc(O)c(CN3CCCCC3)c2c1C(=O)Nc1cccc(C(F)(F)F)c1	inactive
O=C(NC(Cc1c[nH]c2ccccc12)C(=O)N/N=C/c1ccc(Br)cc1)c1cccs1 (stereo unspecified)	inactive
Cc1ccc(S(=O)(=O)NCCc2nnc3ccc(SCc4cccnc4)nn23)cc1	inactive
Cc1ccc(S(=O)(=O)Nc2ccc3ncccc3c2)cc1	inactive
Cc1cccc(NC(=O)c2ccc3nsnc3c2)c1C	inactive
O=C(NCCc1ccc(Cl)cc1)c1ccc2c(c1)N(Cc1ccc(F)cc1)C(=O)CS2	inactive
C=CCC(Nc1ccccc1)c1cccc(OC)c1OC (stereo unspecified)	inactive
CCS(=O)(=O)N1CCc2cc(C(=O)NCc3ccc(C)cc3)ccc21	inactive
C/C(=N\NC(=O)CSc1nc2ccccc2c(=O)n1-c1ccccc1C)c1cccs1	inactive
O=C(CCc1nc(-c2ccccc2)no1)Nc1cccc(C(=O)NC2CC2)c1	inactive
Cc1ccc(Cl)cc1N1CCN(S(=O)(=O)c2cc3[nH]c(=O)c(=O)[nH]c3cc2C)CC1	inactive
C=Cc1ccc(Cn2c(C(=O)O)c(CNC3CCCC3)c3ccc(C)cc32)cc1	inactive

SMILES	Potency
COCCNc1nnc(SCC(=O)NNC(=O)c2ccco2)s1	inactive
Cc1c(C(=O)OCC(=O)N2CCCC2=O)oc2ccccc12	16.9 µM (active)
COc1ccc(C(=O)C[n+]2ccc(C)cc2)cc1	inactive
Cc1[nH]nc(-c2ccc(OCc3cnn(-c4ccccc4)c3)cc2O)c1Oc1ccc(Cl)cc1	inactive
O=C(Nc1ccc(C(=O)N2CCCCC2)cc1)c1cccc([N+](=O)[O-])c1	inactive
CCOc1cc(/C=C2/C(=N)N3OC(C)=CC3=NC2=O)ccc1OC	inactive
CCc1ccc(NC(=O)c2cc(S(=O)(=O)N3CCCC(C)C3)cn2C)cc1 (stereo unspecified)	inactive
Cc1cc(C)n(C(=O)c2ccc(S(=O)(=O)N3CCCC3)cc2)n1	inactive
Cc1cc(C)n(CCC(=O)N2CCN(S(=O)(=O)c3ccc(C)c(C)c3)CC2)n1	inactive
Cc1ccc(NC(=O)Cn2cnc3nc4c(cc3c2=O)CCCC4)cc1Cl	inactive
CCOC(=O)c1ccc(CSc2nnc3cc(C)c4ccccc4n23)cc1	inactive
O=C(Nc1ccccc1Br)c1cc(CN2CCCC2)on1	inactive
CCOc1ccc(/C=N\NC(=O)c2c(C)nc3cc(C)ccn23)cc1	inactive
Cc1oc2ncn(CC(C)C)c(=O)c2c1C(=O)N1CCN(c2ccccc2F)CC1	inactive
CCOC(=O)c1c(Cc2ccc(Cl)cc2)c[nH]c1C	19 µM (active)
COc1ccc(C=C(C#N)C#N)c(CSc2ccccn2)c1	inactive
Brc1ccc2nc(N3CCCC3)sc2c1	7.57 µM (active)
CCOC(=O)CSc1nnc(CNc2nc(-c3ccccc3)cs2)n1C	inactive
COc1ccc(Cl)cc1NC(=O)COc1ccc2c(c1)OCO2	inactive
CCC(C)Nc1oc(-c2ccc(COc3ccc(Cl)cc3)o2)nc1C#N (stereo unspecified)	inactive
Cc1ccc(NC(=O)c2csc3c2CCCC3)cc1	4.26 µM (active)
Nc1nnn(CC(=O)N/N=C/c2ccccc2)n1	inactive

SMILES	Potency
Cc1nnc(N(Cc2ccco2)C(=O)c2ccno2)s1	inactive
CCOC(=O)c1c(N)c(C#N)nn1-c1ccccc1C(=O)OC	inactive
Cc1ccccc1CSc1nnc(CCCCCNC(=O)OC(C)(C)C)o1	inactive
CCn1c2ccc(F)cc2c2nnc(SCCN3CCOCC3)nc21	inactive
CCOC(=O)c1cn(CC)c2cc(F)c(F)cc2c1=O	inactive
CC(C)NC(=O)C1CCC(Cn2c(=O)c3sccc3n(Cc3ccc(F)cc3)c2=O)CC1 (stereo unspecified)	inactive
CC(=O)c1cnc(-c2ccccc2)s1	inactive
O=C(Nc1ccc(Oc2ccccc2)cc1)c1ccco1	5.36 µM (active)
CCOc1ccc(N(CC)S(=O)(=O)N2CCCC(C(=O)NCc3ccc(SC)cc3)C2)cc1 (stereo unspecified)	inactive
CCCCc1ccc(NC(=S)N2CCCC(CO)C2)cc1 (stereo unspecified)	2.69 µM (active)
CCOC(=O)c1ccc(NC(=O)CCn2cnnn2)cc1	inactive
OCCN1CCN(C(=S)c2ccc(-c3ccccc3)cc2)CC1	inactive
CC(=O)C[C@@H](O)CC(=O)[C@H]1OC(=O)CCCCCCc2ccccc21	inactive
CCOC(=O)C1(Cc2ccccc2C)CCCN(C(=O)CN2C(=O)CSC2=O)C1 (stereo unspecified)	inactive
COCCn1c(C)cc(C(=O)CSc2nc3ccccc3c(=O)n2C(C)COC)c1C (stereo unspecified)	inactive
CC(=O)c1ccc(NC(=O)C(C)N(C)CC(=O)Nc2ccccc2Cl)cc1 (stereo unspecified)	inactive
c1ccc(CSCCc2ccncc2)cc1	inactive
Cc1cc(Oc2ccc(Cl)cc2)nc(SCC(=O)c2ccccc2)n1	inactive
Cc1nc(CNS(=O)(=O)c2cccnc2)cs1	inactive
O=C(CNC(=O)c1cccnc1)N/N=C/c1cccnc1	inactive
Cc1cccc(NC(=O)Cn2c(C(F)(F)F)nc3ccccc32)c1C	inactive
O=C(Cn1ncn2nc(-c3cccs3)cc2c1=O)NCc1cccc(Br)c1	inactive

SMILES	Potency
O=C(COC(=O)c1ccccc1C(=O)c1ccccc1)c1ccco1	inactive
Cn1c(=O)n(Cc2ccco2)c(=N)c2c3c(sc21)CCCC3	inactive
C=CCNC(=O)c1ccccc1NC(=O)c1ccc(Cl)c(S(=O)(=O)Nc2cccc(C)c2C)c1	inactive
Cc1ccc(Cn2c(SCC(=O)N/N=C/c3ccccc3OCC(=O)O)nc3ccccc32)cc1	inactive
COc1cccc(CNC(=O)CCc2nc(-c3ccc(C)cc3)no2)c1	inactive
CCN(CCCNC(=O)c1cc2cc3cc(OC)ccc3nc2s1)c1ccccc1	inactive
Cc1ccccc1C(=O)O	inactive
CC(C)Cc1cc(C(=O)NCCc2ccccc2)no1	10.7 µM (active)
O=C(Nc1cccc(Cl)c1)Nc1ccccc1NS(=O)(=O)c1cccs1	16.9 µM (active)
COc1ccccc1C(=O)CSc1cccc[n+]1[O-]	inactive
OCC1(Cc2ccccc2)CCN(Cc2cc3ccccc3o2)CC1	inactive
CN(CCO)c1ccc(/C=N/Nc2nncc3ccccc23)cc1	0.0757 µM (active)
COc1ccc(OC)c(-n2nnc3c(sc4nc(C)c(Br)c(C)c43)c2=O)c1	inactive
CCN(CC(=O)NCCc1ccccc1)S(=O)(=O)c1ccc(C)cc1	inactive
O=C(Nc1c2c(nc3ccccc13)CCCC2)c1ccccc1Br	inactive
Cc1ccc(NC(=O)C(=O)NCC(c2cccnc2)N2CCOCC2)cc1 (stereo unspecified)	inactive
Cc1occc1C(=O)NNC(=S)NCC(C)C	inactive
Cc1ccc(Oc2nc(-c3ccccn3)nc3ccccc23)cc1	inactive
COC(=O)[C@]1(C)N[C@H](c2ccc(-c3ccc(Cl)c(Cl)c3)cc2)[C@@H]2C(=O)N(C)C(=O)[C@@H]21	15.1 µM (active)
O=C(c1cnn2ccccc12)N1CCc2ccccc21	6.75 µM (active)
CC(=O)Nc1cccc(NC(=O)CSc2nccn2Cc2ccc3c(c2)OCO3)c1	inactive
CCOc1ccc(OCc2cccc(C(=O)N(CC)CC)c2)cc1	1.2 µM (active)

SMILES	Potency
COc1cccc(/C=N/Nc2cc(C)nc(-c3ccccc3O)n2)c1O	7.57 µM (active)
O=C(CSc1ccc(-c2ccccc2)nn1)NCC1CCCO1 (stereo unspecified)	inactive
O=C(O)/C=C/C(=O)NNc1ccc([N+](=O)[O-])cc1	inactive
Cc1ccc2c(c1)c1ncnc(N3CCc4ccccc4C3)c1n2C	13.5 µM (active)
CN(C)Cc1c(C#N)c2ccccc2n1C	inactive
CC(C)NC(=O)c1nn(-c2ccccc2F)nc1CO	inactive
Cc1ccc(CNS(=O)(=O)c2ccc(C(=O)N(C)C)s2)cc1	inactive
COc1cc(C(=O)NC(=S)NCc2ccco2)cc(OC)c1OC	inactive
CCCCC(CC)CNC(=O)C1CCN(S(=O)(=O)c2cccc3nsnc23)CC1 (stereo unspecified)	inactive
CN(C(=O)CSc1nc2ccccc2n1Cc1ccccc1C#N)c1ccccc1	inactive
CCOC(=O)c1c(NC(=O)c2ccc(S(=O)(=O)N3CCCC(C)C3)cc2)sc2c1CCN(C(C)C)C2 (stereo unspecified)	inactive
COC(=O)c1ccc(NC(=O)c2cccc3c2C(=O)N(C2CCCCC2)C3)cc1	inactive
CCOc1ccc(C(=O)Nc2nccs2)cc1[N+](=O)[O-]	inactive
CCCCN(CC(=O)Nc1cccc(S(=O)(=O)N2CCCC2)c1)Cc1nc2ccccc2c(=O)[nH]1	inactive
O=C(CSc1oc(-c2ccccc2)nc1S(=O)(=O)c1ccc(Br)cc1)NC1CCCCC1	inactive
O=c1oc2ccccc2cc1-c1csc(Nc2ccc(O)cc2)n1	5.36 µM (active)
O=C(NCCCc1ccccc1)c1ccc2c(c1)sc1nc(-c3ccc(F)cc3)cn12	inactive
Nc1cccc(S(=O)(=O)Nc2ccc(SC(F)F)cc2)c1	inactive
